High-throughput results deposited in PubChem by National Center for Advancing Translational Sciences (NCATS).
FUS yeast rescue – suppressors of FUS proteinopathy in yeast; S. cerevisiae FUS-expressing, growth rescue, OD600, 24 h; Potency, µM (doses to about 76.6 µM), hits mostly activators; 0.24% of 390,000 active; AID 1347120;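 further: plate controls were DMSO vehicle for no effect and reference control for full effect; nearly all actives have a fitted effect of over 55% in size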
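Galactose (2%) drives FUS expression in yeast precultured in raffinose; seeding density OD 0.005. Test compounds incubated 24hr at 30C and 99% humidity before absorbance at 600 nm was measured.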
aSyn yeast inh – alpha-synuclein toxicity inhibition in yeast; Yeast expressing alpha-synuclein, growth rescue, BacTiter-Glo, 24 h; Potency, µM (highest dose often 46.1 µM), for inactives: at the top dose growth rescue (activation), usual class: activators; 0.14% of 370,000 active; AID 652106; further: % of control where 0% means no effect; nearly all actives have a fitted effect of over 65% in size
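Screening used galactose-induced yeast with toxic alpha-synuclein levels, exposed to compound for 24 hr at 30 deg C. Cell growth, read with BacTiter-Glo luminescence, gave the measured signal.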
Abeta rescue – A-beta toxicity reversal in yeast. yeast expressing A-beta42, growth rescue, OD600, 48 h; response scale: 0% DMSO, 100% iron-clioquinol control. Potency, µM (titrated, usually from 46.1 µM), hits mostly activators. 0.063% of 410,000 active; further: nearly all actives have a fitted effect of over 55% in size
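Yeast growth medium received pinned compounds, then yeast cells expressing toxic A-beta were added; plates incubated at 30 C for 48 hr. Growth read as absorbance at 600 nm, normalized to DMSO and equimolar FeCl3 plus clioquinol controls.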
TDP43 rescue – TDP-43 toxicity inhibition in yeast; 1.8% of 410,000 active; Potency, µM (series often up to 46.1 µM), for inactives: at the top dose growth rescue (activation), usual class: activators; TDP-43 expressing yeast growth rescue, BacTiter-Glo, 24 h; further: % of control where 0% means no effect; nearly all actives have a fitted effect of over 50% in size
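Yeast cells expressing TDP-43 under galactose induction are exposed to compounds for 24 hr at 30 deg C. BacTiter-Glo luminescence measures growth, so protective compounds score as activators.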
Mito fusion act – mitochondrial division inhibition or fusion activation; S. cerevisiae fusion-defective mutant growth rescue, CellTiterGlo 48 h; Potency, µM (top dose mostly 46.1 µM), without a hit: at the highest dose growth rescue (activation), usual class: activators; 0.23% of 320,000 active; AID 485298; further: % of control where 0% means no effect; nearly all actives have a fitted effect of over 45% in size
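Read-out: ATP-based luminescence (CellTiterGlo, 10 min ambient) reporting growth of fusion-defective ts yeast after 48 hours at 37C on glycerol/ethanol YPEG medium in the presence of compound.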
Numbers without * were called inactive; i = inactive; u = inconclusive; x = no result given; [ ] = another dose, or the depositor's remark. This is a sample that favours compounds with a hit; in the whole collection about 2.2% have one here. The call rests on the fitted dose curve; in most records, active means well fitted curve in the direction sought with a large enough effect; inconclusive means small, poorly fitted or top-dose-only effect, or another doubt; inactive means no such curve, though single readings can be large; an effect the other way counts as inactive or inconclusive. Potency means the concentration at half of the fitted maximal effect.

SMILES	FUS yeast rescue	aSyn yeast inh	Abeta rescue	TDP43 rescue	Mito fusion act
CCOc1ccc(-c2ccc(C3=CC(=O)C[C@H](c4ccc(F)cc4)C3)cc2)cc1	i	8%	i	11%	x
COc1cccc(N2CCN(C(=O)c3cc(-c4ccc(F)cc4)[nH]c3C)CC2)c1	u	u	i	0%	-3%
O=S(=O)(c1c(Cl)sc(Cl)c1Br)N1CCCC1	i	10%	i	11µM*	-9%
CCn1c(SCC(=O)N2CCN(c3ccccc3)CC2)nc2c(c1=O)SC(C)C2 (stereo not given)	i	-26%	i	20%	4%
C#CCOCCOCCOCCNc1nc(N2CCN(C(=O)CCCCCCCCCCNC(=O)Cn3cc(C[C@@H](C)O)nn3)CC2)nc(N2CCN(C(=O)CCCCCCCCCCNC(=O)[C@H](CCCCN)n3cc(C[C@@H](C)CC)nn3)CC2)n1	10µM*	-52%	i	-5%	-7%
CCOC(=O)Cn1c(=O)n(Cc2ccco2)c(=O)c2ccc(C(=O)NC3CCCC3)cc21	i	0.56µM*	i	12%	0%
NC1=NC(=O)/C(=C\c2ccc(-c3ccccc3[N+](=O)[O-])o2)S1	x	-2%	x	x	x
CCOc1ccccc1C(=O)Nc1ccc(S(=O)(=O)Nc2cc(OC)nc(OC)n2)cc1	x	19%	i	4%	3%
N#Cc1nc(COc2cccc(Cl)c2)oc1N1CCCC1	i	8%	i	14µM*	17%
COc1cc(/C=C/C(=O)c2ccccc2O)cc(OC)c1OC	i	13%	i	16µM*	13%
CC(=O)c1c(C)[nH]c(C(=O)/C(C#N)=C/c2cccc(C)c2)c1C	i	-8%	i	8%	3%
Cc1cc(Cl)ccc1OCC(=O)Nc1ccccc1N1CCOCC1	i	2%	i	13µM*	-6%
Cc1cccc(NC(=O)c2ccc(N3C(=O)C4CCCCC4C3=O)cc2)c1C (stereo not given)	i	1%	i	25%	0%
O=C(Oc1c(Cl)cc(Cl)c2cccnc12)c1ccco1	x	3.5µM*	i	u	u
O=C(CCSc1ccccc1Cl)Nc1cccc([N+](=O)[O-])c1	i	2%	i	18µM*	15%
CC(C)(Oc1ccc(Cl)cc1)C(=O)Nc1nc2ccc(S(C)(=O)=O)cc2s1	u	x	i	13µM*	x
Cc1cc(C)c2c(CCl)cc(=O)oc2c1	i	0%	i	7.1µM*	-34%
Cc1cc(C)c(S(=O)(=O)N2CCCC2=O)c(C)c1N(C)S(C)(=O)=O	i	4%	i	15%	-2%
C[C@@H]1CN([C@H](C)CO)C(=O)CCCn2cc(nn2)CO[C@H]1CN(C)S(=O)(=O)c1ccc(-n2cccn2)cc1	i	11%	i	-13%	x
C[C@@H]1Cc2[nH][nH]c(=O)c2[C@H](c2ccc(Cl)cc2)O1	i	0%	i	29%	x
O=C1Nc2ccc(I)cc2C1=Cc1cc(Br)c(O)c(Br)c1	x	3.2µM*	x	x	x
CC(O)(c1ccc(F)c(F)c1)c1nc(/C=C/c2ccccc2)cs1 (stereo not given)	i	-59%	i	-78%	x
CN(C)c1ccc(C#Cc2ccc3cc(CCO)oc(=O)c3c2)cc1	i	-12%	i	3%	-7%
CNC(=O)c1[nH]nc2c1CCc1ccccc1-2	i	-15%	i	24%	10µM*
CCC1CCCCN1S(=O)(=O)c1ccc2c(c1)CCN2C(=O)C1CCC1 (stereo not given)	i	8%	i	35µM*	-4%
SMILES	FUS yeast rescue	aSyn yeast inh	Abeta rescue	TDP43 rescue	Mito fusion act
COc1ccc(C2Nc3ccccc3C(=O)N2Cc2cccnc2)cc1COc1c(C)cccc1C (stereo not given)	i	x	x	x	x
COc1ccc(N2CCN(C(=O)CSc3ncnc4scc(-c5ccc(C)cc5)c34)CC2)cc1	i	-5%	i	11µM*	x
CC(C)(C)NCC(=O)N/N=C/c1ccc(OCc2ccccc2)cc1	i	4%	i	22µM*	3%
CC1CCCC(NC(=O)COc2ncnc3ccccc23)C1C (stereo not given)	x	10%	i	-33%	x
Nc1cc(N2CCOCC2)c(Cl)cc1[N+](=O)[O-]	i	-1%	i	20µM*	2%
O=C(Nc1ncc2c(n1)-c1ccccc1CC2)c1ccc(F)cc1	i	5%	i	10µM*	0%
O=C(Cn1cc(SCc2cccc(Cl)c2)c2ccccc21)N1CCOCC1	u	u	u	35µM*	8%
COC(=O)[C@@]12C[C@@H](CC(=O)NCCC(C)C)C(=O)N(Cc3cccc4ccccc34)C1=CCC(C)(C)C2	14µM*	2%	i	-1%	x
CC(C)Cn1c(N)c(C(=O)COC(=O)c2ccc(Cl)cc2)c(=O)n(C)c1=O	i	14%	i	x	6%
CC(C)=NNc1nc(-c2ccc([N+](=O)[O-])cc2)cs1	i	6%	i	13µM*	-5%
CC(=O)Nc1ccc(SCC(=O)c2cc(C)n(-c3ccccc3)c2C)cc1	i	-4%	i	3%	u
CC(C)c1ccc(/C=C/C2=NNC(=O)CC2)cc1	i	0%	i	11µM*	3%
Nc1cccc2c1C(=O)N(Cc1cccc(Cl)c1)C2=O	i	u	i	20µM*	0%[9.22 µM]
COc1ccc(-n2ncc3c(N4CCC(C)CC4)ncnc32)cc1	i	-8%	i	14µM*	0%
CC1(C)Cc2cccc(C(=O)Nc3ccncc3)c2O1	i	-1%	i	13%	-1%
CCn1c(SC(C)C(=O)NCc2ccco2)nnc1-c1ccccc1 (stereo not given)	x	2%	x	x	x
Cc1ccc(S(=O)(=O)N2CCCCC2)cc1C(=O)OC(C)C(=O)NCC1CCCCC1 (stereo not given)	i	2%	i	28%	-8%
Cc1ccc(O)c(C(=O)C=Cc2ccccc2)c1	x	u	i	13µM*	x
O=C(COC(=O)c1cccc(S(=O)(=O)Nc2ccc(F)cc2)c1)NCCN1C(=O)CSC1=O	i	2%	i	-18%	-6%
COc1ccc(-c2nnc(SCC(=O)Nc3cc(F)ccc3C)o2)cc1	i	5%	u	11µM*	-3%
CCNC(=O)C1CCCN(C(=O)c2ccc(OC)c(OC)c2)CC1 (stereo not given)	i	1%	i	0%	x
CCOC(=O)c1csc(NC(=O)C2CCCN(S(=O)(=O)c3ccccc3[N+](=O)[O-])C2)n1 (stereo not given)	i	x	x	x	x
COc1ccc(CNc2cccc(F)c2)cc1Br	x	-9%	i	13µM*	5%
O=C([C@@H]1C[C@H]1c1ccccc1)N1CC[C@H]2[C@H](CCCN2Cc2ccc(F)cc2)C1	i	x	x	x	x
CN1CCc2nc3sc(C(=O)Nc4cccc(C#N)c4)c(N)c3cc2C1	u	x	i	18µM*	x
